# ChEMBL document CHEMBL3988442, “University of Dundee, Small-Polar-MMV Screening Library” (2021)
# For some assays here: Entries with a potency or affinity are not part of this list.
# Key:
# Design in all cases: scale not given: direction of the effect not stated beside the values
# [1] = molecular target: Protein translocase subunit SecA (Escherichia coli (strain K12)) (UniProt P10408); assay: Assay to Identify E. coli SecA ATPase Inhibitors; type: functional; conditions: 30 µM
# [2] = molecular target: T1, Ubiquitin-activating enzyme e1, putative (Leishmania donovani (strain BPK282A1)) (UniProt E9BSI1); assay: Leishmania donovani Ubiquitin Activating Enzyme (LdE1); type: functional; conditions: 30 µM
# T1 sequence (whole entry): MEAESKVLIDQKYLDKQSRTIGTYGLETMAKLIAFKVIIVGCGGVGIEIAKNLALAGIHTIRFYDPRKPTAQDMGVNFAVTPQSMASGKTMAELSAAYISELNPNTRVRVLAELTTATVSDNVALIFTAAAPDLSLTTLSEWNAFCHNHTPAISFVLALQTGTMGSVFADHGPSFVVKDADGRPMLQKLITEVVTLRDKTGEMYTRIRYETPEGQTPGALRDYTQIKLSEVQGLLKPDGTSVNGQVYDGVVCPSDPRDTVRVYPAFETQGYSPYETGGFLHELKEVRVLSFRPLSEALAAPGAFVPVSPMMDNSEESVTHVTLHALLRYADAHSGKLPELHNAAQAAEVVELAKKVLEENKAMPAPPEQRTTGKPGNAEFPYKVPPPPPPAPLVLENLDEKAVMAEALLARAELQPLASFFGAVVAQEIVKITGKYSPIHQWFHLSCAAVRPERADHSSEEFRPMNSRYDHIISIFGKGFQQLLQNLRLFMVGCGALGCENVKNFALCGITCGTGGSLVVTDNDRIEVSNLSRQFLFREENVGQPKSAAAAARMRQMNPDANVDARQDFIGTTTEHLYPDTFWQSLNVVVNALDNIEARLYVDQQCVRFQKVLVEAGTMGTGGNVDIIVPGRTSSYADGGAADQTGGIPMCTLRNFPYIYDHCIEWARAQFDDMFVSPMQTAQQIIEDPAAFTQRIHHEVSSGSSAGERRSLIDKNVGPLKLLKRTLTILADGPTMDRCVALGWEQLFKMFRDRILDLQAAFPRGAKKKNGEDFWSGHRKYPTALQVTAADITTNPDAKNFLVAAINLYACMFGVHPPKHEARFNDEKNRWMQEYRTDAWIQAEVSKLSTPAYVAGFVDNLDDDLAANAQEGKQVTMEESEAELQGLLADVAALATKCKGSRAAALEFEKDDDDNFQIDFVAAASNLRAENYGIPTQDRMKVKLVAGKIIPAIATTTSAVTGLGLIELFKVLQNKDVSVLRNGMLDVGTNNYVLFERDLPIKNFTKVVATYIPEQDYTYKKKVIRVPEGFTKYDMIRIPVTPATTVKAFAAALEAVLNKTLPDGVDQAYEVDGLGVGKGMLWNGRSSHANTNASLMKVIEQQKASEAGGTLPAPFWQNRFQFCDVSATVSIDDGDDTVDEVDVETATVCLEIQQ
# [3] = molecular target: AMP-activated protein kinase, AMPK (Homo sapiens) (UniProt P54646+O43741+P54619+Q9UGJ0+Q9Y478+Q13131+Q9UGI9); assay: AMP-dependent Kinase enzyme assay. An in vitro enzyme assay that detects ADP turnover that is directly proportional to AMPK activity. This uses naive AMPK that is activated during the assay with MK-8722; type: functional; conditions: 30 µM
# [4] = molecular target: Sialic acid-binding Ig-like lectin 9 (Homo sapiens) (UniProt Q9Y336); assay: Hs-Siglec9 ALPHAscreen SOP 20170721; conditions: 10 µM
# [5] = test system: Trypanosoma cruzi; assay: Trypanosoma cruzi phosphomannomutase and mannose-1-phosphate guanylyltransferase assay; type: functional; conditions: 10 µM
# [6] = molecular target: T2, Arginase-2, mitochondrial (Homo sapiens) (UniProt P78540); assay: in vitro enzyme assay to detect the production of urea directly proportional to the activity of Arginase II; type: functional; conditions: 33.3 µM; also: in the data most compounds retested in dose-response had high values
# T2 sequence (whole entry): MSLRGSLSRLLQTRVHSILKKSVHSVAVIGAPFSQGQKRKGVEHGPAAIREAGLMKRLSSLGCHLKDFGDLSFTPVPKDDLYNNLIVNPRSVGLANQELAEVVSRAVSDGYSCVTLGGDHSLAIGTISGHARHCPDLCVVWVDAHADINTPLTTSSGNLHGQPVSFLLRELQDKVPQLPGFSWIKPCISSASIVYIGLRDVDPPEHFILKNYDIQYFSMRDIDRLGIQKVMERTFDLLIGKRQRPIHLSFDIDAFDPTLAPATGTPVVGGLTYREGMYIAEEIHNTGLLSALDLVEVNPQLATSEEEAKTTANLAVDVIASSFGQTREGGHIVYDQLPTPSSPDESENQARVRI
# [7] = molecular target: T3, Proteasome subunit beta (Trypanosoma cruzi) (UniProt O96673); assay: Trypanosoma cruzi proteasome chymotrypsin-like activity (TcProtChymo) assay.; also: in the data most compounds retested in dose-response had high values; type: functional; conditions: 9.37 µM
# T3 sequence (whole entry): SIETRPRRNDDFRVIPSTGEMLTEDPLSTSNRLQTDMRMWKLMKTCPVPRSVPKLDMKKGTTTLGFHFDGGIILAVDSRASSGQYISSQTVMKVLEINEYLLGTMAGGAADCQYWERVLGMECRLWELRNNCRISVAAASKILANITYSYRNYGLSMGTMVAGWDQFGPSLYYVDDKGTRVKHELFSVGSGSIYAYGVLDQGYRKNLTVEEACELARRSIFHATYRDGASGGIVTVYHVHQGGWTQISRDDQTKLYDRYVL
# [8] = organism: Homo sapiens; assay: To identify inhibition of the IFN signalling (Jak-Stat) pathway via expression of an eGFP reporter gene under the control of an IFN-stimulated response element (ISRE) containing MxA promoter.; type: functional; conditions: 30 µM
# [9] = molecular target: T4, Tyrosyl-tRNA synthetase, putative (Trypanosoma cruzi (strain CL Brener)) (UniProt Q4DSP6); assay: Trypanosoma cruzi tyrosyl tRNA synthetase (TcYRS) _High Tyrosine SOP; type: functional; conditions: 30 µM; also: in the data most compounds retested in dose-response had high values
# T4 sequence (whole entry): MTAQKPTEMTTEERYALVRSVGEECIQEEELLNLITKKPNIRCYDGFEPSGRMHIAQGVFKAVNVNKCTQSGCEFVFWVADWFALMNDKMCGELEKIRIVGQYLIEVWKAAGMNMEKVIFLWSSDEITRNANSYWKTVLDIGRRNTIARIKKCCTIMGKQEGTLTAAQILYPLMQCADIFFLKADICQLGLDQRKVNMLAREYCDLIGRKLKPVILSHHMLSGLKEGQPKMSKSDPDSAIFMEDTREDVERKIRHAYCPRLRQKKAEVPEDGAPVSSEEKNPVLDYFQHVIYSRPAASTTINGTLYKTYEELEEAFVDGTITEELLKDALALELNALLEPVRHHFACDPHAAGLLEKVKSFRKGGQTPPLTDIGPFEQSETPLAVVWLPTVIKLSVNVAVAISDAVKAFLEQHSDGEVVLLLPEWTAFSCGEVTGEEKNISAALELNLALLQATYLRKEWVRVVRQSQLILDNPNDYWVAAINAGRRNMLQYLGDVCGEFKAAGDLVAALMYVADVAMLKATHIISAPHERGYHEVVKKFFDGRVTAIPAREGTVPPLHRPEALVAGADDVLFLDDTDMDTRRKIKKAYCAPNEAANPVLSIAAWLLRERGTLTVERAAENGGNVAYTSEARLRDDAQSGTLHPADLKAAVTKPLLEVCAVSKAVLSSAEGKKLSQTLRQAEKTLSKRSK
# [10] = molecular target: T4, Tyrosyl-tRNA synthetase, putative (Trypanosoma cruzi (strain CL Brener)); assay: Trypanosoma cruzi tyrosyl tRNA synthetase (TcYRS) SOP; type: functional; conditions: 30 µM
# [11] = molecular target: Chromo domain-containing protein 1 (Saccharomyces cerevisiae (strain ATCC 204508 / S288c) (Baker's yeast)) (UniProt P32657); assay: ScCHD-1 Enzyme Inhibition Assay; type: functional; conditions: 30 µM; also: in the data most compounds retested in dose-response had high values
# Chain of Chromo domain-containing protein 1 (Saccharomyces cerevisiae (strain ATCC 204508 / S288c) (Baker's yeast)) (P32657 whole entry, the tested form may be a part): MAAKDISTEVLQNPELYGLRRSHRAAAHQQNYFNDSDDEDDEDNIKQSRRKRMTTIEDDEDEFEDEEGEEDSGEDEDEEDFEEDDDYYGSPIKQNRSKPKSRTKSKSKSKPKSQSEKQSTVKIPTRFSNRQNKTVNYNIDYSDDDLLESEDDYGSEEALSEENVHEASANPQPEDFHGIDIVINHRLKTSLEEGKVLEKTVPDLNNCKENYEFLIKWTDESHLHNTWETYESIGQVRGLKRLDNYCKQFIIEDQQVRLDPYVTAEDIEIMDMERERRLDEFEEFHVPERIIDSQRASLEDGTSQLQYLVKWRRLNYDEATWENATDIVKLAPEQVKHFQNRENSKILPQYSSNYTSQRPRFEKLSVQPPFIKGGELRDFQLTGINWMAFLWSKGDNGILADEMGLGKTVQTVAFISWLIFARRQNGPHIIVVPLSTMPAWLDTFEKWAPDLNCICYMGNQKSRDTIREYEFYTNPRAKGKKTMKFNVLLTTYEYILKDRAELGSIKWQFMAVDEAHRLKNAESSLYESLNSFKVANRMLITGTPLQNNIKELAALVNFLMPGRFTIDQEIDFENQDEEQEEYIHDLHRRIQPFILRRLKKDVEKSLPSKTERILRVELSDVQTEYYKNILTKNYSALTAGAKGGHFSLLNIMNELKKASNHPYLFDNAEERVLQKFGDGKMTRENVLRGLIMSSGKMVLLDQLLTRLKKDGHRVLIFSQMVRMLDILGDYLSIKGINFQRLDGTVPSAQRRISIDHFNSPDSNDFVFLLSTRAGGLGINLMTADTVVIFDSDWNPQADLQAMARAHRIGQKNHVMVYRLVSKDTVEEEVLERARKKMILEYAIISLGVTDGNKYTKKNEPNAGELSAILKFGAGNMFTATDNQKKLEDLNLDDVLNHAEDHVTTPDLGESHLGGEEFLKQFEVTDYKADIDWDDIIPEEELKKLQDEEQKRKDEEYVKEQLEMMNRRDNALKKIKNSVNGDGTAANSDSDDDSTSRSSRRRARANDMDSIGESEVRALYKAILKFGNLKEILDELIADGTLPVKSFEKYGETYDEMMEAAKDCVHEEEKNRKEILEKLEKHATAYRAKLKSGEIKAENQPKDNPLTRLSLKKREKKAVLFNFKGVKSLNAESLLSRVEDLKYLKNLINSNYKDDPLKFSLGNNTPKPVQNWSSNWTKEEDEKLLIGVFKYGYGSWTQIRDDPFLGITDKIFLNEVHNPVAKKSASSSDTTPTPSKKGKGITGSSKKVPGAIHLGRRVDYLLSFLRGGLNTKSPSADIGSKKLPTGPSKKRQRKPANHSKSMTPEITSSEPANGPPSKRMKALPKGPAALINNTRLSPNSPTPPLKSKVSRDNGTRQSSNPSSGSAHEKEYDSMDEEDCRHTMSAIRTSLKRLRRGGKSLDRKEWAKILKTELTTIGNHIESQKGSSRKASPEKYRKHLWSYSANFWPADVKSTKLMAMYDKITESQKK
# Chain of Sialic acid-binding Ig-like lectin 9 (Homo sapiens) (Q9Y336 whole entry): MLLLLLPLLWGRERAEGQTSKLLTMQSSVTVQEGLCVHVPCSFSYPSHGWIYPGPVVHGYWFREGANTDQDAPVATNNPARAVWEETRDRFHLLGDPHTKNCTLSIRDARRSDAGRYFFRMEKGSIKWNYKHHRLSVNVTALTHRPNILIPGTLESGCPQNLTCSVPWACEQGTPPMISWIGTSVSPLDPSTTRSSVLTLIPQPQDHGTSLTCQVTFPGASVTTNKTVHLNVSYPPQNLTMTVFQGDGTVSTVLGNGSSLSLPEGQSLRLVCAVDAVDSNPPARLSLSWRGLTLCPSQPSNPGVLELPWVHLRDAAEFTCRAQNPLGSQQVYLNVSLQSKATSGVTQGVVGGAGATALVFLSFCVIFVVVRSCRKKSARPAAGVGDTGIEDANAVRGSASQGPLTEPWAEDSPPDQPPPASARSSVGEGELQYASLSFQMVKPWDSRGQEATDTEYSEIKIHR
# Chain of Protein translocase subunit SecA (Escherichia coli (strain K12)) (P10408 whole entry): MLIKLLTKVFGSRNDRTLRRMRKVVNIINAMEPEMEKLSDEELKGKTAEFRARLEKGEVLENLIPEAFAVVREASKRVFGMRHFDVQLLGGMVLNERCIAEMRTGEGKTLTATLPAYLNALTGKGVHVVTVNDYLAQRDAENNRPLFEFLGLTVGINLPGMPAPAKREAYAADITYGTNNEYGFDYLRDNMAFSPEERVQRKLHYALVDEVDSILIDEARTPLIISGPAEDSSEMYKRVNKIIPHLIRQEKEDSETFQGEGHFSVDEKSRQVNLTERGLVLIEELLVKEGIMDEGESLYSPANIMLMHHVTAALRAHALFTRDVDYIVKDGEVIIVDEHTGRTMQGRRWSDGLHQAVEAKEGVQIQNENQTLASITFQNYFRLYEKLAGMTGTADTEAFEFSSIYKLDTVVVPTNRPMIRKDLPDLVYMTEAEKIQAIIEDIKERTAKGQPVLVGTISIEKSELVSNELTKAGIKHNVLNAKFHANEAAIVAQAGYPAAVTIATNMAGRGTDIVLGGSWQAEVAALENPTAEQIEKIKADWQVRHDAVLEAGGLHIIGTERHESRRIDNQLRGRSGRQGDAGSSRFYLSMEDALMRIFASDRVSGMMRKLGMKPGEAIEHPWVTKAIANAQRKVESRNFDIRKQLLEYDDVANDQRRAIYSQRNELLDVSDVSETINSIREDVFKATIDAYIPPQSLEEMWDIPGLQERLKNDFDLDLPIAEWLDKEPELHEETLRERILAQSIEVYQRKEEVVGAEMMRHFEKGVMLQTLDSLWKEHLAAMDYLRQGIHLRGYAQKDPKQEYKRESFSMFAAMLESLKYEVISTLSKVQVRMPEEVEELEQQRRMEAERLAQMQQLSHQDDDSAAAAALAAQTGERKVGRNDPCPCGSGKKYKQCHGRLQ
Compound,Percent Effect [1] [%],Percent Effect [2] [%],Percent Effect [3] [%],Percent Effect [4] [%],Percent Effect [5] [%],Percent Effect [6] [%],Percent Effect [7] [%],Percent Effect [8] [%],Percent Effect [9] [%],Percent Effect [10] [%],Percent Effect [11] [%]
Cc1noc(C)c1CN1CC[C@H]2OCC[C@@H](C(=O)NCC3CC3)[C@@H]2C1,-4.39,2.67,1.83,6.75,-1.54,-25.3,8.21,-17.4,0,12.5,-5.06
Cc1cccc(CN2CCc3ncnc(C)c3CC2)n1,1.12,8.22,5.73,7.82,-5.75,-0.798,13.4,4.7,-1.04,8.64,-4.79
O=C(CCC1CCCO1)NCc1ccnc(-n2cccn2)c1 (stereo not given),-7.06,13.2,2.95,-9.63,-7.38,-1.44,5.33,10.6,0.493,11.1,-5.06
O=C(c1cncc(Br)c1)N1CCC(O)(Cn2ccc3ccncc32)CC1,1.79,1.35,12.2,-0.489,-7.91,1.62,9.52,9.61,1.07,1.3,-12.2
Cc1csc(CCCNC(=O)[C@H]2CNC[C@@H](C(=O)N3CCCC3)C2)n1,-4.06,8.22,0.0773,8.38,-1.39,0.399,15.8,-8.49,10.4,11.1,-1.73
CCN(CCNC(=O)c1ccccc1OCCOC)C1CC1,-1.14,21.5,-0.982,-8.11,0.513,-4.52,17,14.4,3.12,17.7,-34.3
CCc1nc(CCNC(=O)Nc2cc(C(N)=O)sc2C)cs1,-6.09,0,-8.97,-2.52,-4.19,-1.56,3.14,19.9,-0.546,-3.7,4.38
Cc1cc(C)n(C2CN(CC(O)c3ccc4c(c3)OCO4)C2)n1 (stereo not given),-2.6,-13,0.139,7.69,3.37,-2.85,4.56,26.7,15.5,12.2,-2.01
CN1CCC(Oc2ccc(NC(=O)c3ccccc3Br)cc2)CC1,-0.903,-2.6,0.999,7.1,6,-4.14,10.8,7.69,1.07,3.7,-4.57
Cc1csc(CNC(=O)NCC(O)c2cccc(Cl)c2)n1 (stereo not given),-1.7,8.11,-4.44,1.18,3.48,-2.38,20.5,24.4,3.7,12.2,-0.155
